# G9a inh: blocks human histone lysine methyltransferase G9a; Q96KQ7; G9a H3K9 monomethylation, AlphaScreen, 2 h; Potency, µM (series often up to 102 µM), for the others: at the top dose activity, negative = inhibition, hits mostly inhibitors; 350,000 compounds, 8.8% hits; also: % is scaled to controls: 0 for no effect and ±100 for the full control effect; nearly all actives have a fitted effect of over 75% in size
# Target sequence (Q96KQ7 913-1193 limits assumed): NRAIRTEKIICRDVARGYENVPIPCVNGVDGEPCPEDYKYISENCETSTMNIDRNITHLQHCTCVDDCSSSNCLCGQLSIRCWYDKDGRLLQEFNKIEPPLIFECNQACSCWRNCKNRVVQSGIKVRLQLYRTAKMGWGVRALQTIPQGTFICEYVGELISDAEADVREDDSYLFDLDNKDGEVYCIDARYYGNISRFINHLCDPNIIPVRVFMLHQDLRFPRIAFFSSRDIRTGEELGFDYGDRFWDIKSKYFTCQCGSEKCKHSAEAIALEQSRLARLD
#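 G9a (20 nM) preincubated 15 min RT with compounds, then 500 nM biotinylated H3K9 peptide and 20 uM SAM added; 2 h RT reaction. Monomethyl-H3K9 product detected by AlphaScreen with anti-H3K9me1 antibody, streptavidin donor and anti-rabbit IgG acceptor beads.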
# JMJD2A Tudor: blocks the human JMJD2A Tudor domain | AlphaScreen JMJD2A-Tudor / H3K4me3 peptide binding | AID 504339 | Potency, µM (titrated, usually from 114 µM), without a hit: at the top dose activity change, negative = inhibition, hits mostly inhibitors | 390,000 compounds, 4.4% hits | O75164; also: % is scaled to controls: 0 for no effect and ±100 for the full control effect; nearly all actives have a fitted effect of over 50% in size
# BAZ2B block: blocks human BAZ2B; AlphaScreen BAZ2B-H3K14Ac peptide displacement; 360,000 compounds, 4.4% hits; Potency, µM (series often up to 114 µM), inactives show at the top dose activity change, negative = inhibition, hits mostly inhibitors; AID 504333; also: % is scaled to controls: 0 for no effect and ±100 for the full control effect; nearly all actives have a fitted effect of over 60% in size
#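 AlphaScreen luminescence quantifies BAZ2B engagement of H3K14Ac peptide; the protein and biotinylated peptide are both at 50 nM final, buffer PBS pH 7.4 with 0.01% Tween-20, all steps at room temperature.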
# L3MBTL1 inh: L3MBTL1 (human) inhibition; Q9Y468; AlphaScreen L3MBTL1–H3K9me1 peptide binding; Potency, µM (doses to about 57.1 µM), without a hit: at the highest dose activity, negative = inhibition, hits mostly inhibitors; 230,000 compounds, 0.66% hits; AID 485360; also: % is scaled to controls: 0 for no effect and ±100 for the full control effect; nearly all actives have a fitted effect of over 60% in size
#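 AlphaScreen proximity signal between nickel-chelate acceptor and streptavidin donor beads (final 10 ug/mL) reports binding of 50 nM L3MBTL1 to 75 nM biotin-H3 K9me1 peptide; complex incubated with compounds 30 min at room temperature; cefsulodin titration as control.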
# HP1b binding inh: inhibitors of HP1-beta chromodomain binding to methylated histone tails | AlphaScreen HP1-beta / biotin-H3K9me3 peptide binding | Potency, µM (doses to about 114 µM), for inactives: at the top dose activity change, negative = inhibition, actives largely listed as inhibitors | 390,000 compounds, 0.56% hits; also: nearly all actives have a fitted effect of over 70% in size
# Target sequence (P83916 whole entry, looked up): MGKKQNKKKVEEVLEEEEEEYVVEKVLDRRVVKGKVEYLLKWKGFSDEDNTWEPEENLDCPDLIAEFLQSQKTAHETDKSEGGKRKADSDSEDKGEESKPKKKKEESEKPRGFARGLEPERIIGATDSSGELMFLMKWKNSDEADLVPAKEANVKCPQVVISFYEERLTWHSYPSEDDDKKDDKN
#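 AlphaScreen: HP1-beta (50 nM) preformed 30 min with biotin-H3(1-18)K9me3 peptide (50 nM) in PBS pH 7.4, 0.01% Tween-20. Compound added for 30 min at RT, then streptavidin donor/nickel chelate acceptor beads (10 ug/mL) for 30 min.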
# Sfp PPTase inh: Sfp phosphopantetheinyl transferase inhibition | Q9F4F7 | Biochemical Sfp PPTase activity, qHTS | Potency, µM, without a hit: largest response in the series, negative = inhibition, actives largely listed as inhibitors | 310,000 compounds, 3.5% hits;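 also: the enzyme is Sfp with the accession as filed and its product quenches rhodamine fluorescence; 0% = enzyme reaction without inhibitor and -100% = no enzyme wells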
#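 Reaction rates are the 30-min fluorescence difference (ex 525, em 598 nm) in wells containing 15 nM Sfp, 5 uM rhodamine-CoA and 12.5 uM BHQ-2-YbbR at pH 7.6 with 10 mM MgCl2.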
# Active calls of the source: *; u = inconclusive; x = not tested or not shown; ! = not confirmed by another sample; [ ] = dose if it differs, or a comment. Only some compounds are listed: those with a hit (about 12% of all), similar ones and a draw of the others. Calls follow the shape of the dose curve; as a rule, active = well fitted curve in the direction sought with a large enough effect; inconclusive = small, poorly fitted or top-dose-only effect, or another doubt; inactive = no such curve, though single readings can be large; an effect the other way counts as inactive or inconclusive. Potency is read from the fitted curve at half-maximal effect.
SMILES,G9a inh,JMJD2A Tudor,BAZ2B block,L3MBTL1 inh,HP1b binding inh,Sfp PPTase inh
COc1cc(OC)cc(C(=O)NC(=S)Nc2ccc(Cl)c(C(=O)O)c2)c1,44.7µM*,89.1µM*,u,1.3%,7.2%,-24.5%
CCOC(=O)C1=C(C)Nc2ccccc2N=C1NC(=O)Cc1ccc(OC)cc1,26.2%[59 µM],0.0%,-3.0%,4.3%,17.5%,10.8%
O=C(CCNc1cccc(F)c1)c1cc2ccccc2o1,10µM*,-23.2%,13.2%,u,37.1%,-0.6%
COc1cc(CCC(=O)N2CCN(c3ccccc3)CC2)cc(OC)c1OC,11.5%,-12.3%,-17.2%,x,48.0%,29.5%
CCCOc1cccc(C(=O)Nc2ccc(-c3nc4ccccc4s3)c(Cl)c2)c1,u,-2.4%,3.7%,x,7.2%,x
Nc1c(-c2ccccc2)cc[nH]c1=O,x,8.91µM*,x,x,x,x
Cc1c(NC(=O)CN(c2ccc(F)cc2)S(=O)(=O)c2ccccc2)c(=O)n(-c2ccccc2)n1C,44.7µM*,-8.1%,u,x,23.9%,-25.4%
COc1ccc(Cl)cc1NC(=O)CSc1ccc2nnc(CCNS(=O)(=O)c3ccccc3)n2n1,4.5%[59 µM],-3.7%,-2.4%,x,42.6%,x
CCN(Cc1ccccc1)C(=O)c1cc2c(=O)[nH]c3ccc(C)cc3c2s1,-3.2%[59 µM],0.4%,-2.2%,x,18.8%,x
CCOC(=O)c1sc(=S)n(-c2ccccc2Cl)c1SC,30.9%[59 µM],-17.7%,41.6%,24.0%,-1.9%,0.5%
CC(C)[C@H](NS(=O)(=O)c1ccccc1)C(=O)Nc1nccs1,x,u,x,12.7%,-2.3%,x
Cn1c(=O)n(Cc2ccccc2Cl)c(=O)c2c1[nH]c(=S)n2C,1.26µM*,12.6µM*,u,x,u,50.1µM*
Cc1ccsc1C(=O)N(CC(C)C)c1c(N)n(Cc2ccccc2)c(=O)[nH]c1=O,51.3%,-17.5%,-16.1%,x,-3.1%,18.8%
COc1ccc(NC(=O)Cn2c(=O)n(-c3ccc(C)c(C)c3)c(=O)c3c(C)c(C)sc32)cc1,-3.4%[59 µM],0.7%,5.7%,x,51.3%,x
Cc1csc(SCC(=O)NC(=O)NC2CCCC2)n1,44.7µM*,-15.4%,-6.4%,4.0%,35.5%,-5.0%
CCCS(=O)(=O)c1c(S(=O)(=O)CCC)c2ccc(C(N)=O)cn2c1C(=O)OC,3.5%,-13.7%,x,5.4%,23.6%,16.5%
O=[N+]([O-])c1cccc(OCCN2CCC(Cc3ccccc3)CC2)c1,11.2µM*,14.1µM*,56.2µM*,-6.3%,u,-14.2%
C/C(=C\c1ccc(C(=O)O)cc1)c1ccc2c(c1)C(C)(C)CCC2(C)C,15.8µM*!,-23.4%,6.5%,-2.4%,3.5%,39.8%
O=C(O)c1ccc(N/N=C/c2ccc(-c3cccc(Cl)c3)o2)cc1,u,-24.3%[11.4 µM],u,x,16.4%,-22.2%
Cc1ccc(C2(c3ccc(C)cc3)CC2C(=O)Nc2ccc([N+](=O)[O-])cc2O)cc1 (stereo not given),25.1µM*,u,u,-24.2%,-31.8%,19.0%
CCCSc1ncc(Cl)c(C(=O)Nc2ccc(S(=O)(=O)N3CCCCC3C)cc2)n1 (stereo not given),-15.2%[59 µM],-13.9%,-18.3%,x,22.4%,x
CCN(CC)CCN(C(=O)c1c(F)cccc1F)c1nc2cc(C)cc(C)c2s1,56.2µM*,u,x,x,26.4%,-22.7%
O=C(NCc1ccco1)C12CN(Cc3ccccc3)CC1C(c1cccc([N+](=O)[O-])c1)=NO2 (stereo not given),44.7µM*,u,u,-9.0%,-6.8%,1.0%
O=C(/C=C/c1ccc2c(c1)OCO2)c1ccccn1,u,-33.8%,u,x,15.7%,31.6µM*
C=C1CCC[C@]2(C)C[C@H]3OC(=O)C(CNCCN(C)C)[C@H]3CC12 (stereo not given in full),0.1%[12.7 µM],-17.4%,-6.6%,x,27.6%,-5.2%
SMILES,G9a inh,JMJD2A Tudor,BAZ2B block,L3MBTL1 inh,HP1b binding inh,Sfp PPTase inh
Cc1ccc2c(c1)c(=O)c(C(=O)c1ccncc1)cn2CC(=O)Nc1ccc(C(C)C)cc1,-15.9%[59 µM],-28.1%,0.7%,x,22.8%[57 µM],x
Cc1ccc(S(=O)(=O)CCC(=O)c2cccc([N+](=O)[O-])c2)cc1,1.41µM*,28.2µM*,-27.5%,x,44.7µM*,22.4µM*
Cc1csc(=O)n1CC(=O)OCC(=O)NNC(=O)c1ccccc1,44.0%,0.7%,-5.5%,x,29.2%,-0.6%
COc1ccc(C(=O)N2CCCCC2CCN2CCCCC2)cc1 (stereo not given),8.7%[59 µM],2.5%,-0.4%,x,43.8%,x
Cc1onc(-c2ccccc2)c1-c1n[nH]c(=S)n1-c1ccccc1,x,63.1µM*,x,x,-20.8%,x
CC(=O)C1=C(C)NC2(O)c3ccccc3C(=O)C12O (stereo not given),-24.6%,4.4%,-16.1%,-8.6%,39.6%,-0.5%
N#C/C(=C\c1ccc(-c2ccccc2C(=O)O)o1)c1nc2ccccc2[nH]1,39.8µM*,20µM*,79.4µM*,x,5.0%,0.2%
Cc1ccc(C(=O)Oc2ccc(/C=N/NC(N)=O)cc2)cc1,28.2µM*,-7.2%,u,-1.7%,37.0%,4.7%
CC(C)CC(=O)N1CCN(Cc2ccccc2Cl)CC1,3.8%[0.501 µM],-100.0%,50.1µM*,-2.9%[2.29 µM],u,2.6%
COc1cc(C(=S)N2CCOCC2)ccc1OC(=O)c1ccc(Br)cc1,-43.1%,-30.9%,-33.4%,-6.1%,17.9%,-3.1%
Clc1ccc2c(c1)C(N1CCNCC1)Cc1ccccc1S2 (stereo not given),u,u,-9.8%,-7.3%,-11.3%,-16.1%
CCC(=O)NC(c1cccs1)c1cc(Cl)c2ccccc2c1O (stereo not given),1.7%[0.501 µM],-24.5%,u,-0.6%,26.2%,x
Cc1c(N=C2C=C(Br)C(=O)C(Br)=C2)c(=O)n(-c2ccccc2)n1C,7.08µM*,56.2µM*,20µM*,x,28.2µM*,39.8µM*
C/C(=N\Nc1ccc(C)c(Cl)c1)c1ccncc1,22.4µM*,u,u,x,22.9%,-3.8%
Cc1onc(-c2ccccc2)c1-c1csc(COc2ccccc2)n1,428.8%,152.5%,87.2%,67.3%,197.9%,-7.5%
COC(=O)c1c(NC(=O)c2c(C)noc2C)sc2c1CCCCCC2,8.4%[59 µM],x,1.5%,x,x,9.9%
Cc1cc(C)n2nc(C(=O)Nc3nccs3)nc2n1,-9.3%,11.2µM*,3.7%,13.4%,27.3%,-7.0%
COc1ccc2c(CC(=O)OCC(=O)Nc3ccc(C)cc3)coc2c1,-8.2%[12.7 µM],-28.9%,50.1µM*,u,4.3%,x
COc1ccc(-n2c(=O)c(-c3cccs3)nc3cnc(N4CCN(C)CC4)nc32)cc1,1.3%[0.501 µM],x,x,x,x,-16.3%

# High-throughput results (PubChem BioAssay)
